The whole screen tested about 50,000 compounds, of which about 800 (1.6%) showed an effect of 50% or more. The sample holds strong results, similar compounds and a random draw of the others, so the mix is not that of the screen.
These compounds were tested against Bcl-2-like protein 10 (Homo sapiens) (UniProt Q9HD36) (assay: TR3 peptide-Bcl-B binding displacers, biochemical primary FP assay, phenotype converters (AID 1240;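 note: 0% = Bcl-B with tracer peptide and DMSO and 100% = tracer peptide lacking Bcl-B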)). Conditions: GST-Bcl-B / FITC-TR3 peptide fluorescence polarization; stronger effect = higher value; compound at 3.75 mg/L.
Sequence of Bcl-2-like protein 10 (Homo sapiens) (Q9HD36 whole entry, looked up): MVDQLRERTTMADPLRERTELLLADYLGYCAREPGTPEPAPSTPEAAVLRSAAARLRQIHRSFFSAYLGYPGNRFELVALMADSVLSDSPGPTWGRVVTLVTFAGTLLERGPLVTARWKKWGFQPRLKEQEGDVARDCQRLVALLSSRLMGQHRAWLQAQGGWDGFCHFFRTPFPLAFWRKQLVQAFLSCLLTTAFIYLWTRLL

SMILES	displacement
O=C(Cn1cc(/C=C2\NC(=S)NC2=O)c2ccccc21)Nc1ccccc1	-41.9%
C(#Cc1ccccc1)CN1CCOCC1	2.4%
COc1ccc(OC)c(N=Cc2c(O)n(-c3ccccc3Cl)c(=O)[nH]c2=O)c1	98.7%
C=CCN1C(=O)/C(=C\c2ccc(-c3ccc(C(=O)OCC)cc3)o2)SC1=S	90.3%
COc1ccc(CCNC(=O)C(=O)Nc2ccc3c(c2)OCCO3)cc1OC	3.4%
N#Cc1c(/N=C\c2ccc(N3CCCCC3)c([N+](=O)[O-])c2)sc2c1CCCC2	-5.3%
COC(=O)c1ccccc1NC(=O)CSc1nc2ccc(N3C(=O)c4ccccc4C3=O)cc2s1	3.2%
Cc1cc(Nc2ccc3c(c2)n(C)c(=O)n3C)n2c(nc3ccccc32)c1C#N	22.5%
CCOC(=O)c1c(-c2ccccc2)oc2ccc(OC(=O)c3ccc(OC)c(OC)c3)cc12	8.8%
O=C(/C=C/c1ccc(-c2ccc(Cl)cc2Cl)o1)c1ccco1	3.4%
O=C1c2ccccc2C(=O)c2c1cc(Cl)cc2N1CCCCC1	2.8%
COc1ccc(C(=O)c2c(N)c(C#N)c(C)n2-c2ccccc2)cc1	9.3%
CCOC(=O)C1=C(C)N=c2s/c(=C\c3ccc(I)cc3)c(=O)n2C1c1ccc(OC)c(OC)c1 (configuration not stated)	111%
O=c1/c(=C/c2ccc([N+](=O)[O-])cc2)sc2nc3ccccc3n12	86.7%
Cc1ccc(N(CC(=O)N(Cc2ccccc2)Cc2ccccc2)S(C)(=O)=O)cc1	-7.5%
COc1ccc(/C=c2\sc3nnc(-c4ccc(C)cc4)n3c2=O)c(OC)c1	73.8%
COC(=O)CCN1C(=O)/C(=C\c2ccc(C)cc2)SC1=S	0.6%
C/C(=C\C(=O)c1ccc(Cl)cc1)Nc1ccc(Br)c(C)c1	4.4%
Cc1onc(-c2c(Cl)cccc2Cl)c1C(=O)N1CCN(Cc2ccccc2)CC1	0.2%
Cc1cc(C)cc(N2C(=O)NC(=O)/C(=C\c3ccccc3C)C2=O)c1	6.3%
Cc1ccc(C(=O)N2CCC(Cc3ccccc3)CC2)o1	6.7%
COC(=O)C1=C(C(=O)OC)SC(=C2C(=S)C(C)(C)N(C(=O)c3cccc(C)c3)c3cc(OC)ccc32)S1	-7.2%
Cc1cc(C)c(C(=O)/C(=C/c2ccc(I)cc2)c2ccccc2)c(=O)[nH]1	-1.1%
O=C(O)CCCN1C(=O)C(=O)/C(=C(\O)c2ccc(Cl)cc2)C1c1ccc(F)cc1 (configuration not stated)	-0.6%
Cc1ccc(-c2csc(NC(=O)C3C4CCC(C4)C3C(=O)O)n2)c(C)c1 (configuration not stated)	-0.1%
COc1ccc(C2=NN(C(C)=O)C(c3ccccc3OC)C2)cc1 (configuration not stated)	2.3%

SMILES	displacement
Cc1ccc(-c2cc3nc4c(c(=O)n3[nH]2)SCC4)cc1	-4.6%
Cc1ccc(NC(=O)CN(c2ccc(C(C)C)cc2)S(=O)(=O)c2ccccc2)c(C)c1	5.6%
Cc1c(Cl)cccc1-c1ccc(/C=N/N=C2\NC(=O)CS2)o1	133%
O=C(N/N=C/c1cc(Cl)ccc1OCc1c(F)cccc1Cl)c1cccnc1	-2%
CCOc1ccccc1NC(=O)c1c(NC(=O)c2ccccc2Br)sc2c1CCCC2	-3.8%
Cc1ccc(C(=O)O)cc1N1C(=O)c2ccccc2C1=O	7%
Cc1cccc(-c2cc(NC(=O)c3ccc(Br)cc3)n[nH]2)c1	9.4%
CCOc1cccc(C(=O)Nc2cc(-c3nc4cc(C)cc(C)c4o3)ccc2C)c1	9.5%
Cc1cc(S(=O)(=O)N2CCCC2C(=O)O)c(C)cc1Cl (configuration not stated)	-5.8%
CC(=O)CCc1oc2ccc(Br)cc2c1-c1ccc(C)o1	-10.4%
O=C(COc1ccc([N+](=O)[O-])cc1)Nc1ccccn1	-10.4%
CC(=O)Oc1ccc(/C=C2\C=C(c3ccc(C)cc3)OC2=O)cc1	34.5%
N#C/C(=C\c1ccc(-c2ccc(Br)cc2)o1)C(N)=O	4.6%
CCCC1=NN2C(=N)/C(=C/c3ccc(-c4ccc([N+](=O)[O-])cc4C)o3)C(=O)N=C2S1	140%
CC(=O)NCCN=Cc1cc2n(c1O)-c1ccccc1C2=O	167%
O=C1N/C(=N\N=C\c2ccccc2F)SC1Cc1ccccc1[N+](=O)[O-] (configuration not stated)	7.3%
COc1ccccc1OCCCN1CCOCC1	-1.3%
O=C1NC(=Nc2ccc(F)cc2)S/C1=C\c1ccco1	32.8%
Cc1ccc2nc(-c3ccc(NC(=O)c4ccc5c(c4)OCCO5)cc3)sc2c1	73.2%
COc1ccc(CN2CCN(C3CCC(c4ccccc4)CC3)CC2)c(OC)c1OC (configuration not stated)	-12%
COc1cc(/C=C2/C(=O)NC(=S)N(c3ccccc3)C2=O)ccc1OCc1ccc([N+](=O)[O-])cc1	4%
O=C(O)c1ccccc1C(=O)c1ccc(Cl)c(N2C(=O)CCC2=O)c1	-1.3%
O=C(CC1Nc2ccccc2NC1=O)Nc1ccc(Br)cc1 (configuration not stated)	-5.1%
O=c1oc2cc(O)c([N+](=O)[O-])cc2cc1-c1csc(-c2cc3ccccc3oc2=O)n1	-10%
COc1cc(C(=O)O)c(-n2c(C)ccc2C)cc1OC	74.7%
CC(=O)N/C(=C\c1ccccc1)C(=O)NC(CC(C)C)C(=O)O (configuration not stated)	-2.1%

SMILES	displacement
COc1ccc(-c2ccc(/C=C/c3cc(C(F)(F)F)[nH]c(=O)n3)o2)c([N+](=O)[O-])c1	78.8%
N#CC(C#N)=Cc1ccc(-c2ccc3c(c2)COC3=O)o1	109%
CCOc1ccc(-c2cc(C(=O)Nc3nnc(C)s3)c3ccccc3n2)cc1	6.3%
O=C(Oc1cccc(-c2cnc3ccccc3n2)c1)c1cccc(S(=O)(=O)N2CCOCC2)c1	225%
C/C=C/COC(=O)C1=C(C)NC(=O)NC1c1cc(Cl)c(O)c(OC)c1 (configuration not stated)	8.4%
Nc1c(C(=O)c2ccc(Br)cc2)sc2nc(C(F)(F)F)c(C(=O)c3cccs3)cc12	51.1%
CN(C)c1ccc(NS(=O)(=O)c2ccc(N3C(=O)CCC3=O)cc2)cc1	19.2%
O=C1/C(=C\Nc2ccc3c(c2)OCO3)CCc2ccccc21	48.1%
CCOC(=O)c1c(-c2ccccc2)oc2ccc(O)c(CN3CCCC(C)C3)c12 (configuration not stated)	11%
Cc1nc(C)c(/C(O)=C/c2nc3ccccc3[nH]c2=O)s1	61.6%
CCOc1ccc(/C=C2\C(=O)NC(=O)N(c3ccccc3C)C2=O)cc1Cl	0.3%
COc1cccc(OCCn2cc(C=C3C(=O)NC(=S)NC3=O)c3ccccc32)c1	36.6%
COC(=O)C1=C(C)N(c2ccc(C)c(C)c2)/C(=C/c2ccc(OC)cc2)C1=O	14.1%
CCc1ccc(C(=O)CC2(O)C(=O)Nc3ccc(Br)cc32)cc1 (configuration not stated)	2.3%
COC(=O)c1ccc(C(=O)OC)c(NC(=O)/C=C/c2ccccc2)c1	8.7%
COc1ccc(C(NC(C)=O)NC(C)=O)cc1OC	6.3%
COc1ccc2c(c1)C1C=CCC1C(c1ccc([N+](=O)[O-])cc1)N2 (configuration not stated)	-0.8%
Cc1ccc2nc(SCc3ccc([N+](=O)[O-])cc3)nc(C)c2c1	-7.5%
COc1cccc(OC)c1C(=O)NCc1ccc(C)cc1	2.7%
C=CCc1ccccc1OCCOc1ccc(Br)cc1/C=C1/SC(=S)N(C)C1=O	-1.8%
Cc1[nH]c2ccccc2c1/C=C/c1nc2ccccc2c(=O)n1C	186%
COc1ccc(/C=C2\SC(=NCc3ccccc3)N(Cc3ccccc3)C2=O)cc1OC	7.1%
CC(=O)C1=C(O)C(=O)N(c2nc3ccccc3s2)C1c1ccccc1F (configuration not stated)	-8.5%
CC(C)(C)c1cc(C2=C(Cl)C(=O)c3ccccc3C2=O)cc(C(C)(C)C)c1O	6.9%
Clc1ccccc1C=NN1CCN(Cc2ccccc2Cl)CC1	-2.4%
CCc1c(C)sc(NC(=O)c2cccs2)c1C(=O)OC	3.3%

SMILES	displacement
COc1cc(/C=N/Nc2ncc(C)c(=O)[nH]2)cc(OC)c1O	6.6%
N/C(=N\OC(=O)c1ccc(Cl)c([N+](=O)[O-])c1)c1ccccc1Cl	1.1%
COCCOC(=O)c1ccc(NC(=O)COc2ccc3c(C)cc(=O)oc3c2)cc1	90.3%
CCOC(=O)C1=C(C)N=c2s/c(=C\c3ccc(N4CCOCC4)o3)c(=O)n2C1c1ccc(SC)cc1 (configuration not stated)	-55.4%
CCOC(=O)C1=C(O)CSC1=Nc1ccc([N+](=O)[O-])cc1	112%
NC(=O)c1ccc(NC(=O)CCN2C(=O)c3ccccc3C2=O)cc1	26.7%
Cc1ccc(S(=O)(=O)Oc2ccc(/C=C3/SC(=S)N(C)C3=O)cc2)cc1	-3.3%
CN1C(=O)/C(=C\c2ccc(-c3ccc(F)c(Cl)c3)o2)SC1=S	3.9%
Cc1ccc(N=Cc2c(O)c([N+](=O)[O-])cc3oc4c(c23)CCCC4)cc1C	-1.4%
Cc1ccc(CNC(=O)c2ccc([N+](=O)[O-])cc2Cl)cc1	0.9%
Cc1ccc(N2C(=O)Cn3c2nc2c3c(=O)n(C)c(=O)n2C)cc1Cl	-12.5%
COc1cccc2cc(-c3nc(-c4ccc(Cl)cc4Cl)cs3)c(=O)oc12	-11.5%
CC(C)C1=NN2C(=N)/C(=C/c3ccc(-c4ccc([N+](=O)[O-])cc4)o3)C(=O)N=C2S1	111%
CC(=O)NC1=NC(=O)/C(=C\c2ccc(C(C)C)cc2)S1	-10.2%
Cc1cccc(-n2c(C)cc(/C=C3/NC(=S)NC3=O)c2C)c1	-38.6%
O=C1OC(c2ccccc2)=C/C1=C\c1c(Cl)cccc1Cl	-5.8%
O=C1N=c2ccc(Cl)cc2=C1c1sc(NS(=O)(=O)Cc2ccccc2)nc1O	-7.2%
Cc1ccc(-c2csc(/C(C#N)=C\c3ccc(C)s3)n2)cc1	-2.9%
COc1ccc(C/C(N)=N/OC(=O)c2ccccc2Cl)cc1	-0.1%
COc1ccc(C2=C/C(=C\c3ccc(OC)c([N+](=O)[O-])c3)C(=O)O2)cc1	2.7%
C=CCN1C(=O)/C(=C\c2ccc(-c3cccc(Cl)c3)o2)SC1=S	1.4%
COc1ccc2ccccc2c1C=Nc1ccc(C)c(I)c1	-9.7%
N#C/C(=N/Nc1cccc(C(F)(F)F)c1)c1nc(-c2ccccc2)cs1	-4.4%
CS(=O)(=O)N(CC(=O)NCc1ccncc1)c1ccc(Oc2ccccc2)cc1	10.2%

Reference: PubChem BioAssay AID1240 (Sanford-Burnham Center for Chemical Genomics, 2008)
